Assay results taken from PubChem BioAssay AID485313 (National Center for Advancing Translational Sciences (NCATS), 2010).
Hit rate of the full screen: of about 320,000 compounds, about 7,600 (2.4%) were called active. Not shown: some 3% with an inconclusive outcome. The call rests on the fitted dose curve; in most records, active means well fitted activation curve with a large enough effect; inconclusive means small, poorly fitted or top-dose-only effect; inactive means no such curve, though single readings can be large or run the other way. The list comes from a sample in which actives are over-represented; it also holds similar structures and randomly drawn compounds. Entries that show only a call come without a potency.

Experiment: qHTS Assay for NPC1 Promoter Activators; further: nearly all actives have a fitted effect of over 60% in size
Settings: Huh7 NPC1 promoter luciferase reporter, 24 h; series mostly up to 9.22 µM
From the text: NIH Chemical Genomics Center [NCGC] NIH Molecular Libraries Probe Production centers Network [MLPCN] MLPCN Grant: MH089375-01A1 Assay Submitter (PI): Yiannis A. Ioannou NCGC Assay Overview: Niemann Pick Type C (NPC) is a rare neurodegenerative lipidosis that is characterized by lipid storage in the endosomal/lysosomal system. Treatment modalities for this devastating disease are currently non-existent due to the severe obstacles associated with accessing the central nervous system with proteins or genes. The majority of mutations causing NPC disease are missense mutations that are distributed throughout the length of the NPC1 protein, with the most prevalent being the I1061T allele. Although NPC1 mutant proteins may be functional, they are typically trapped in the ER due to misfolding. […] We have developed and optimized a cell based luciferase reporter assay in 1536 well format for the identification of up-regulators of the mutant NPC1 promoter.
The NPC1 promoter is cloned in front of the luciferase reporter gene, therefore NPC promoter activation results in luciferase expression. Frozen stock of the NPC1 promoter transfected Huh7 cells were obtained from the laboratory of Dr. Yiannis Ioannou (The Mount Sinai School of Medicine, New York, NY). Cells were propagated and maintained at NCGC in medium containing RPMI-1640 supplemented with 10% FBS, 2mM L-glutamine, and 50ug/ml penicillin/streptomycin. Cells were harvested in and plated for assays in OP-MEM I reduced-serum medium supplemented with 10% FBS. The Amplite luciferase reporter gene assay kit was purchased from ABD Bioquest and prepared/stored according to manufacturers recommendations. qHTS Assay Setup: 1.#Dispensed 5ul of Huh7 cells stably expressing NPC1-luciferase at a density of 1500 cells per well 1536-well plates. 2.#Incubate cells at 37C, 5% CO2, and 95% humidity for 2 hours. 3.#Transferred 23nl per well of compound in DMSO solution. 4.#Incubated at 37C, 5% CO2, and 95% humidity for 24 hours. 5.#Dispensed 3ul per well of Amplite reagent(ABD Bioquest) per well. 6.#Incubate at ambient for 10 minutes. 7.#Read using the luminescence protocol on the ViewLux plate reader (Perkin Elmer).
Potency means the concentration at half of the fitted maximal effect.

Which Potency does the source give for `O=C(NCCC1=CCCCC1)c1ccc(Cl)c([N+](=O)[O-])c1` here?
Its Potency is “inactive”.

With `Cn1c(-c2ccc(C(F)(F)F)cc2)cc2onc(-c3ccccc3)c2c1=O` as the molecule, how does the Potency read?
Its Potency is 398 nM (active).

For `O=C(CCCc1ccccc1)NCc1ccccc1`, which Potency is on record?
Its Potency is “inactive”.

With `Cc1cccc(NC(=O)CN2CCN(C(=O)C3CCN(C(=O)/C=C/c4ccccc4)CC3)CC2)c1C` as the molecule, how does the Potency read?
The Potency was “inactive”.

With `CC(C)(C)c1csc(NC2=NS(=O)(=O)c3ccccc32)n1` as the molecule, how does the Potency read?
Its Potency is 1410 nM (active).

With `O=S(=O)(Nc1ccc(-n2cnnn2)cc1)c1ccc(Cl)cc1` as the molecule, how does the Potency read?
Its Potency is “inactive”.

Which Potency does the source give for `CC(Sc1nnc(-c2cccs2)n1C1CC1)C(=O)NCC1CCCO1` (configuration not stated) here?
The Potency was “inactive”.

For `Cc1cccc(NC(=O)CN2CCN(CC(=O)NCC3(N4CCCCC4)CCCCC3)CC2)c1C`, which Potency is on record?
The Potency was “inactive”.

For `O=S(=O)(c1ccc(SCc2ccccc2)nc1)N1CCCCCC1`, which Potency is on record?
Its Potency is “inactive”.

With `CCSc1ccccc1C(=O)Nc1ccc2c(c1)OCO2` as the molecule, how does the Potency read?
The Potency was “inactive”.

With `O=C(Nc1cccc(F)c1)NC1CCCc2ccccc21` (configuration not stated) as the molecule, how does the Potency read?
The Potency was “inactive”.

For `O=C(COC(=O)c1ccc(O)cc1O)NNC(=O)c1cccs1`, which Potency is on record?
Its Potency is “inactive”.

For `N#Cc1cccc(NC(=O)C2CCCN(C(=O)c3ccc(Cl)cc3)C2)c1` (configuration not stated), which Potency is on record?
Its Potency is “inactive”.

For `CN1CCC(N(C)S(=O)(=O)c2ccc(NC(=O)c3cccc(C#N)c3)cc2)CC1`, which Potency is on record?
The Potency was “inactive”.

Which Potency does the source give for `O=S(=O)(Nc1ccc(Cl)cn1)c1cnc(Cl)c(Br)c1` here?
The Potency was “inactive”.

With `COc1ccc(-c2nnc3n2CCCCC3)cc1` as the molecule, how does the Potency read?
The Potency was “inactive”.

With `CN=c1scc(-c2cc(OC)ccc2OC)n1/N=C/c1c(C)[nH]c2ccccc12` as the molecule, how does the Potency read?
The Potency was “inactive”.

For `Cc1ccc(S(=O)(=O)NCCC(=O)NCc2ccc(Cl)cc2)cc1C`, which Potency is on record?
Its Potency is “inactive”.

Which Potency does the source give for `CCCc1cc(C(=O)Nc2ccc(Cl)cn2)cs1` here?
Its Potency is 501 nM (active).

For `CCC(=O)c1cn(CCOc2ccccc2OC)c2ccccc12`, which Potency is on record?
Its Potency is “inactive”.

For `CCS(=O)(=O)Nc1cccc(-c2cc(-c3ccccc3)c3cc(C)ccc3n2)c1`, which Potency is on record?
Its Potency is “inactive”.

With `CC(C)CC(=O)NC(=S)NCc1ccccc1` as the molecule, how does the Potency read?
The Potency was “inactive”.

For `COC(=O)C1=C(C)NC(=S)NC1c1ccc(OCC(=O)N2CC(C)OC(C)C2)c(OC)c1` (configuration not stated), which Potency is on record?
Its Potency is “inactive”.

Which Potency does the source give for `Cc1c(N=Nc2ccc(N(C)C)cc2)c(=O)n(-c2ccccc2)n1C` here?
Its Potency is 3550 nM (active).

For `Cc1cc(C)n2nc(C(=O)OCC(=O)N(C)CC(=O)Nc3ccc(F)cc3)nc2n1`, which Potency is on record?
Its Potency is “inactive”.

Which Potency does the source give for `O=C(NCC1CCCO1)c1ccc(S(=O)(=O)Nc2ccc(F)cc2)cc1` (configuration not stated) here?
Its Potency is “inactive”.

Which Potency does the source give for `CCCOC1CCCN(C(=O)c2cc(COc3cncc(Cl)c3)on2)C1` (configuration not stated) here?
The Potency was 3980 nM (active).

For `Cc1cccc(C)c1NC(=O)CNC(=O)c1ccc2c(c1)OCCO2`, which Potency is on record?
Its Potency is “inactive”.

For `COc1ccc(CCNC(=O)COC(=O)c2cc(=O)c3ccccc3o2)cc1`, which Potency is on record?
Its Potency is “inactive”.

For `C=CCn1c(C)cc(C(=O)CN2C(=O)c3ccccc3C2=O)c1C`, which Potency is on record?
The Potency was 316 nM (active).

Which Potency does the source give for `Cc1ccccc1N/N=C/c1ccc(N2CCOCC2)cc1` here?
Its Potency is 3160 nM (active).

With `CC(C)[C@@H](C(=O)O)N(Cc1cccc(CN([C@H](C(=O)O)C(C)C)S(C)(=O)=O)c1)S(C)(=O)=O` as the molecule, how does the Potency read?
The Potency was “inactive”.

Which Potency does the source give for `NC(=O)Cc1ccc2c(c1)[nH]c1ccccc12` here?
Its Potency is “inactive”.

Which Potency does the source give for `Cc1csc2nc(COC(=O)c3cccc(N(C)C)c3)cc(=O)n12` here?
The Potency was 1410 nM (active).

Which Potency does the source give for `O=C(CCC(=O)c1ccccc1)NCc1cccc(C(F)(F)F)c1` here?
The Potency was “inactive”.

Which Potency does the source give for `N#Cc1ccc(C(=O)OCC(=O)NC(=O)NC2CCCCC2)cc1` here?
Its Potency is “inactive”.

With `S=C(c1ccccc1)N1CCCC1` as the molecule, how does the Potency read?
The Potency was “inactive”.

With `COc1ccc(OC)c(S(=O)(=O)Nc2c(C)nn(C)c2C)c1` as the molecule, how does the Potency read?
The Potency was “inactive”.

For `CCC(C)N(C)C1CCN(C(=S)Nc2ccc(OC)cc2)CC1` (configuration not stated), which Potency is on record?
The Potency was “inactive”.

For `COCCN1CCN(C(=O)c2cc(COc3ccc(F)cc3Cl)on2)CC1`, which Potency is on record?
The Potency was “inactive”.

For `O=C(c1ccc2nc(N3CCOCC3)sc2c1)N1CCN(c2ccc(Cl)cc2)CC1`, which Potency is on record?
Its Potency is “inactive”.

Which Potency does the source give for `O=C(Nc1ccccc1)c1cc2ccccc2[nH]1` here?
Its Potency is 3980 nM (active).

Which Potency does the source give for `Cc1cccc(-n2ncc3c(N4CCc5ccccc54)ncnc32)c1` here?
The Potency was 1580 nM (active).

For `OCC[C@H]1C[C@H](O)[C@@H](O)[C@]2(Cc3ccccc3CO2)O1`, which Potency is on record?
Its Potency is “inactive”.

For `Cc1cccc(C)c1OCCN1CCOCC1`, which Potency is on record?
Its Potency is “inactive”.

With `CN(C)CCn1c(=S)[nH]c2ccc(Cl)cc2c1=O` as the molecule, how does the Potency read?
Its Potency is “inactive”.

Which Potency does the source give for `O=C(CCNC(=O)c1ccc([N+](=O)[O-])cc1)NC1CCCCC1` here?
Its Potency is “inactive”.

Which Potency does the source give for `Cc1ccccc1-c1nc(C#N)c(NCc2ccco2)o1` here?
Its Potency is “inactive”.

With `CO[C@H]1[C@@H]2C=CO[C@@H](O[C@H]3O[C@@H](CO)[C@H](O)[C@@H](O)[C@@H]3O)[C@@H]2[C@@]2(CO)O[C@@H]12` as the molecule, how does the Potency read?
Its Potency is “inactive”.

For `Cc1cccc(OCCC(=O)OCc2csc(CC(=O)Nc3ccccc3C)n2)c1`, which Potency is on record?
Its Potency is “inactive”.

With `O=C(CNC(=O)c1cccs1)N/N=C/c1cccc(Br)c1` as the molecule, how does the Potency read?
The Potency was “inactive”.

Which Potency does the source give for `CCN(CC(=O)Nc1ccc(OC)cc1)C(=O)c1ccc(Cl)c(S(=O)(=O)N2CCCC2)c1` here?
Its Potency is “inactive”.

Which Potency does the source give for `Cc1cc(C)cc(-c2nnc(SCC(=O)NC3CC3)o2)c1` here?
Its Potency is “inactive”.

With `COc1ccc(-c2nc3n(c2Br)CCC3)cc1` as the molecule, how does the Potency read?
Its Potency is 2820 nM (active).

Which Potency does the source give for `COc1ccc(-n2ncc3c(N4CCCc5ccccc54)ncnc32)cc1` here?
The Potency was 501 nM (active).

For `Cc1ccc(/C=C/C(=O)OCC(=O)Nc2cccnc2Cl)cc1`, which Potency is on record?
Its Potency is “inactive”.

For `Cc1ccc(OCCCC(=O)Nc2ccc3c(c2)OCCO3)cc1`, which Potency is on record?
Its Potency is “inactive”.

For `CSc1ccc(Cl)c(C(=O)OCC(=O)N2CCNC2=O)c1`, which Potency is on record?
The Potency was “inactive”.

For `CCOC(=O)c1c(C)[nH]c(C(=O)OCC(=O)N2CCCC2=O)c1C`, which Potency is on record?
The Potency was “inactive”.

With `Cc1ccccc1Nc1nc(-c2cccnc2)cs1` as the molecule, how does the Potency read?
The Potency was 1780 nM (active).

For `O=C(O)Cc1sc(-c2ccccc2)nc1-c1cccs1`, which Potency is on record?
Its Potency is “inactive”.

With `CCOC(=O)C1=C(COC(=O)[C@H](C)NS(=O)(=O)c2ccccc2F)NC(=O)NC1C` (some centres not stated) as the molecule, how does the Potency read?
Its Potency is “inactive”.

With `O=C(CNS(=O)(=O)c1ccc2ccccc2c1)Nc1ccc(F)c(F)c1F` as the molecule, how does the Potency read?
The Potency was “inactive”.

For `CCN(CC(=O)Nc1ccc(C)c(S(=O)(=O)N(C)C)c1)Cc1ccccc1`, which Potency is on record?
Its Potency is “inactive”.

Which Potency does the source give for `Cc1ccc(C(=O)NNc2ncnc3ccccc23)cc1` here?
The Potency was 3160 nM (active).

For `O=C(CSc1nnc(-c2ccco2)n1-c1ccccc1)NCCc1ccccc1`, which Potency is on record?
The Potency was “inactive”.

For `O=C(c1cc2ccccc2o1)N1CCN(S(=O)(=O)c2ccc(Cl)s2)CC1`, which Potency is on record?
Its Potency is “inactive”.
